From the supplement of paper PMC8728848
This is one part of a sample in which the strongest signals are shown more often than they occur.

Assays:
Experiment in all cases: glycan array binding signal (z-score within array); higher = stronger binding
Conditions in all cases: glycan notation: IUPAC condensed, linker removed
GalNAc(b1-3)GlcNAc = molecular target: GalNAc(b1-3)GlcNAc
How it was run: (§1)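 The Consortium for Functional Glycomics database supplied 3228 glycan arrays, of which those lacking an available protein sequence were dropped. The binding signal, a within-array Z-score, was averaged across arrays of the same protein sequence and across linkers. Negative scores can be read as non-binding.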

[1] = molecular target: Glc(a1-6)Glc(a1-6)Glc(a1-6)Glc
How it was run: as §1

[2] = molecular target: GlcNAc(a1-4)Gal(b1-3)GlcNAc
How it was run: as §1

[3] = molecular target: GlcNAc(b1-2)Man(a1-3)[GlcNAc(b1-2)Man(a1-6)]Man(b1-4)GlcNAc(b1-4)[Fuc(a1-6)]GlcNAc
How it was run: as §1

[4] = molecular target: GlcNAc(b1-3)Gal(b1-4)GlcNAc(b1-3)Gal(b1-4)GlcNAc(b1-3)Gal(b1-4)GlcNAc(b1-3)Gal(b1-4)GlcNAc(b1-2)Man(a1-3)[GlcNAc(b1-3)Gal(b1-4)GlcNAc(b1-3)Gal(b1-4)GlcNAc(b1-3)Gal(b1-4)GlcNAc(b1-3)Gal(b1-4)GlcNAc(b1-2)Man(a1-6)]Man(b1-4)GlcNAc(b1-4)[Fuc(a1-6)]GlcNAc
How it was run: as §1

[5] = molecular target: GlcNAc(b1-4)GlcNAc(b1-4)GlcNAc
How it was run: as §1

[6] = molecular target: GlcNAc(b1-4)GlcNAc(b1-4)GlcNAc(b1-4)GlcNAc(b1-4)GlcNAc
How it was run: as §1

[7] = molecular target: GlcNAc(b1-6)Gal(b1-4)GlcNAc
How it was run: as §1

GlcNAc(b1-6)GalNAc = molecular target: GlcNAc(b1-6)GalNAc
How it was run: as §1

[8] = molecular target: Neu5Ac(a2-3)Gal(b1-3)GalNAc
How it was run: as §1

[9] = molecular target: Neu5Ac(a2-3)Gal(b1-3)GalNAc(b1-4)[Neu5Ac(a2-3)]Gal(b1-4)Glc
How it was run: as §1

[10] = molecular target: Neu5Ac(a2-3)Gal(b1-4)GlcNAc(b1-2)Man
How it was run: as §1

[11] = molecular target: Neu5Ac(a2-3)Gal(b1-4)GlcNAc(b1-2)Man(a1-3)[Neu5Ac(a2-3)Gal(b1-4)GlcNAc(b1-2)Man(a1-6)]Man(b1-4)GlcNAc(b1-4)[Fuc(a1-6)]GlcNAc
How it was run: as §1

[12] = molecular target: Neu5Ac(a2-3)Gal(b1-4)GlcNAc(b1-2)[Neu5Ac(a2-3)Gal(b1-4)GlcNAc(b1-4)]Man(a1-3)[GlcNAc(b1-4)][Neu5Ac(a2-3)Gal(b1-4)GlcNAc(b1-2)[Neu5Ac(a2-3)Gal(b1-4)GlcNAc(b1-6)]Man(a1-6)]Man(b1-4)GlcNAc(b1-4)GlcNAc
How it was run: as §1

[13] = molecular target: Neu5Ac(a2-3)Gal(b1-4)GlcNAc(b1-3)Gal(b1-4)GlcNAc(b1-2)Man(a1-3)[Neu5Ac(a2-3)Gal(b1-4)GlcNAc(b1-3)Gal(b1-4)GlcNAc(b1-2)Man(a1-6)]Man(b1-4)GlcNAc(b1-4)GlcNAc
How it was run: as §1

[14] = molecular target: Neu5Ac(a2-3)Gal(b1-4)[Fuc(a1-3)]GlcNAc(b1-2)Man
How it was run: as §1

[15] = molecular target: Neu5Ac(a2-3)Gal6S(b1-4)GlcNAc
How it was run: as §1

[16] = molecular target: Neu5Ac(a2-6)Gal(b1-4)GlcNAc(b1-2)Man(a1-3)[GlcNAc(b1-2)Man(a1-6)]Man(b1-4)GlcNAc(b1-4)GlcNAc
How it was run: as §1

[17] = molecular target: Neu5Ac(a2-6)Gal(b1-4)GlcNAc(b1-3)Gal(b1-4)GlcNAc(b1-2)Man(a1-3)[Neu5Ac(a2-6)Gal(b1-4)GlcNAc(b1-3)Gal(b1-4)GlcNAc(b1-2)Man(a1-6)]GalNAc
How it was run: as §1

[18] = molecular target: Neu5Ac(a2-6)Gal(b1-4)GlcNAc(b1-3)Gal(b1-4)GlcNAc(b1-3)GalNAc
How it was run: as §1

[19] = molecular target: Neu5Ac(a2-6)Gal(b1-4)GlcNAc(b1-3)Gal(b1-4)GlcNAc(b1-6)[Gal(b1-3)]GalNAc
How it was run: as §1

[20] = molecular target: Neu5Ac(a2-6)Gal(b1-4)GlcNAc(b1-3)Gal(b1-4)[Fuc(a1-3)]GlcNAc(b1-3)Gal(b1-4)[Fuc(a1-3)]GlcNAc
How it was run: as §1

[21] = molecular target: Neu5Ac(a2-6)GlcNAc(b1-4)GlcNAc(b1-4)GlcNAc
How it was run: as §1

[22] = molecular target: Neu5Ac(a2-8)Neu5Ac(a2-3)Gal(b1-4)GlcNAc
How it was run: as §1

[23] = molecular target: Neu5Ac(a2-8)Neu5Ac(a2-3)[Gal(b1-3)GalNAc(b1-4)]Gal(b1-4)Glc
How it was run: as §1

[24] = molecular target: Neu5Ac(a2-8)Neu5Gc(a2-3)Gal(b1-4)GlcNAc
How it was run: as §1

[25] = molecular target: Neu5Ac9Ac(a2-3)Gal(b1-3)GlcNAc
How it was run: as §1

[26] = molecular target: Neu5Gc(a2-8)Neu5Gc(a2-3)Gal(b1-4)GlcNAc(b1-3)Gal(b1-4)GlcNAc
How it was run: as §1

B1: PX9937D-bvu-500-26-500 (Bacteroides vulgatus) (protein)
chain: DPVSDITDLNYWKTPEQFDSFVFGLHSRFRSHSWNMFLLGEARSDVFGGIPFGGEATQGMERFPYNTLNAENPGISGFGDLYQNINQMNLFISRTLHTDVLTESARNYYLGQVYGLRAYYMYQLYRSWGDVVFTEEPSLGFEVGKLAKAATPAAEIFEQVKKDIESSLSYFGSDYTIKEKKSLWSKAATLMLKADVYLWSAHRDGGEGDARTAKNALVDIQNNISRSNLDLMDTYQGVFAYDNKGNKEIIFTIHNELFEYNLWNGNNDLFPQADYLGKFYNADGTLINTSVENNFGIMRLMVKLENFKKFLPGDTRRDVTLKDVYNKVENGKLELVGVYPHKYWGVMNGSTRVRCDDYPIYRYSDLLLMLAEAKVLLGEDPATEINRVRRRAFGDAYDASTVGFPNQEVDKRPADAVLQERLFEFMLEGKRWYDLRRFGDSYVLDYTPAEPARLLWPINQGALTNNPLLKQTVGY
glycan array binding signal (z-score) (GalNAc(b1-3)GlcNAc): -0.418
glycan array binding signal (z-score) [1]: -0.405
glycan array binding signal (z-score) [2]: -0.056
glycan array binding signal (z-score) [3]: -0.178
glycan array binding signal (z-score) [4]: -0.298
glycan array binding signal (z-score) [5]: -0.41
glycan array binding signal (z-score) [6]: -0.558
glycan array binding signal (z-score) [7]: 0.08
glycan array binding signal (z-score) (GlcNAc(b1-6)GalNAc): 0.455
glycan array binding signal (z-score) [8]: -0.219
glycan array binding signal (z-score) [9]: -0.308
glycan array binding signal (z-score) [10]: -0.574
glycan array binding signal (z-score) [11]: -0.13
glycan array binding signal (z-score) [12]: -0.306
glycan array binding signal (z-score) [13]: 0.163
glycan array binding signal (z-score) [14]: 0.114
glycan array binding signal (z-score) [15]: -0.307
glycan array binding signal (z-score) [16]: -0.121
glycan array binding signal (z-score) [17]: 4.23
glycan array binding signal (z-score) [18]: -0.414
glycan array binding signal (z-score) [19]: 0.256
glycan array binding signal (z-score) [20]: 0.021
glycan array binding signal (z-score) [21]: 0.037
glycan array binding signal (z-score) [22]: -0.636
glycan array binding signal (z-score) [23]: -0.284
glycan array binding signal (z-score) [24]: 10.6
glycan array binding signal (z-score) [25]: -0.36
glycan array binding signal (z-score) [26]: -0.056
